The list is not random: actives were taken first. Their share in the collection is about 4.3%.
SMARCA2 act: activators of SMARCA2 function; 370,000 compounds, 1% hits; MG213 cells, MMTV-luciferase reporter, dexamethasone, overnight; activation, % at 9.1 µM; AID 652017; in the data active means activation above about 7.8%;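 further: 0% = vehicle wells and 100% = reference activator wells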
esBAF inh: SWI/SNF esBAF complex inhibition. mouse ES cells, Bmi1-luciferase knock-in reporter, 24 h; 100% = twice the neutral-well signal. 350,000 compounds, 2% hits. reporter increase, % at 12.5 µM; in the data active means activation above about 40%; inconclusive means no clear call, values can overlap the other calls;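 further: 0% = median of the plate's neutral control wells and 100% = double that signal; a rise in the Bmi1 reporter signal indicates esBAF inhibition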
MLL AF4-AF9 inh: MLL-AF4/AF9 protein interaction inhibition; P42568; AlphaScreen, biotin-AF4 peptide binding to FLAG-AF9; inhibition, % at 10 µM; 350,000 compounds, 0.47% hits;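 active means every replicate reaching a set inhibition limit, whatever the replicate mean, cut at about 25% in these data; inconclusive means mean inhibition reaches that limit but some replicates miss it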;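 further: 0% = plate neutral control median and 100% = total signal loss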
Target sequence (P42568 whole entry, looked up): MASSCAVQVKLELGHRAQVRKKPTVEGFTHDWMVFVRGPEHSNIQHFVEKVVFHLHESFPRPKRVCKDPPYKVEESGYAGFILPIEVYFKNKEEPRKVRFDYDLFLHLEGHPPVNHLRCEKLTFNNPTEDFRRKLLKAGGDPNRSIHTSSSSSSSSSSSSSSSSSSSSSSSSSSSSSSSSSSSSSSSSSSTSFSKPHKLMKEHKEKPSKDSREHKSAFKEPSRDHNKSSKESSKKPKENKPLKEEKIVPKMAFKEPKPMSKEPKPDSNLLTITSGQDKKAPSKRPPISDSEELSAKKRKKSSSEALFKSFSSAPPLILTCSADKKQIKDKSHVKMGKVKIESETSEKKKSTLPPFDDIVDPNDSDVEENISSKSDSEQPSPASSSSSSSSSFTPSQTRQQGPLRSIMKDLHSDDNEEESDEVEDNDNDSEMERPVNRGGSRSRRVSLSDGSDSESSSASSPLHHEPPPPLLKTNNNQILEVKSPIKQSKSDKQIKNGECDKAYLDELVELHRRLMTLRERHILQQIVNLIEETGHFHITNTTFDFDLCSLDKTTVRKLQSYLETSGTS
FGF22 binding: FGF22 (human) thermal shift binding. AID 651658. 340,000 compounds, 1.5% hits. recombinant FGF22 thermal shift, SYPRO orange fluorescence; percent of sucrose octasulfate shift, DMSO zero. Q9HCT0. activity (Tm shift, normalised), % at 9.99 µM;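 active means mean Tm shift, scaled 0 neutral to 100 positive control, at about 1.3% or above, every replicate too, limit read from the data; inconclusive means no clear call, values can overlap the other calls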
Wnt bcat act: activates Wnt/beta-catenin signaling in a reporter cell assay; activator, plate reader; activation, % at 9.35 µM; 300,000 compounds, 1.2% hits; in the data active means activation above about 30%, passing the limit was not always enough; inconclusive means no clear call, values can overlap the other calls;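 further: 0% = neutral control wells and 100% = positive control wells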
MITF TRPM1 HTS: activators of MITF-driven TRPM1 promoter activity in SK-MEL-5 cells; SK-MEL-5 TRPM1-promoter luciferase, 24 h; % of positive control, neutral wells = 0; activation, % at 12.5 µM; 300,000 compounds, 0.75% hits; AID 588334;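 active means mean activation of at least 80% with every replicate also reaching 80%; inconclusive means mean reaches 80% but some replicate falls short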;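 further: 0% = neutral control wells and 100% = parthenolide positive control wells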
Starred values were filed as active, the others as inactive; u = inconclusive; x = no result shown.

SMILES	SMARCA2 act	esBAF inh	MLL AF4-AF9 inh	FGF22 binding	Wnt bcat act	MITF TRPM1 HTS
Cc1cccc(NC(=O)CN2C(=O)S/C(=C\c3cccn3-c3cccc(C(=O)O)c3)C2=O)c1	-5	-4	-10	43*	0	9
c1ccc(-c2nccc(-c3ccc(-n4cnc5ccccc54)cc3)n2)cc1	-1	-1	x	x	-3	2
Cc1ccc(C(=O)Nc2cccnc2)cc1C	4	46*	1	0	1	x
C=C1N(C)c2cc([N+](=O)[O-])c(N)cc2C1(C)C	-5	x	47*	43	-1	-5
O=[N+]([O-])c1ccc(NN=Cc2ccco2)nc1	6	91*	2	0	2	70
O=C(NCCOc1ccccc1)c1ccccc1Cl	2	-6	-1	0	35*	71
CCOC(=O)c1[nH]c(C)c(C(=O)OCC(=O)N2CCc3ccccc32)c1C	-3	7	-1	0	-2	-13
O=C(CN1CCOCC1)N1CC2(C1)[C@@H](c1ccccc1)[C@@H](CO)N2Cc1cccc(F)c1	x	x	-13	0	x	x
CC1CCc2c(sc(NC(=O)c3ccco3)c2C(=O)O)C1 (stereo unspecified)	-4	3	-1	0	23	13
O=C(N/N=C/C=C\c1ccco1)c1cccs1	5	x	-12	44*	4	71
COc1ccc(NC(=O)c2cc3ccccc3cc2O)cc1	-1	u	-2	0	35*	79
Cc1cccc(NC(=O)c2sc3nc(-c4ccccc4)cn3c2C)n1	-1	51*	-40	0	5	9
O=C1OC(c2ccccc2)=C/C1=C/N1CCOCC1	0	10	5	0	-4	38
NC(=O)C1CCN(C(=O)c2cc3c(s2)CCCC3)CC1	-2	x	-4	43*	18	24
CN1c2ccc(-c3ccc(C#N)cc3)cc2[C@H]2[C@H](CCN2C(=O)C2CCCCC2)[C@@H]1CO	x	5	-4	0	x	x
Cc1ccc(S(=O)(=O)N[C@H]2CC[C@@H](CC(=O)NCCN3CCCCC3)O[C@@H]2CO)cc1	x	1	-1	0	x	x
CC(=O)c1ccc(NC(=O)CSCCO)cc1	0	27	x	x	x	27
O=C(CC1CC1)N1[C@H](CO)[C@@H](c2ccccc2)C12CN(Cc1cccnc1)C2	x	x	3	0	x	x
O=C(Nc1cccc(C(=O)Nc2cccc(Br)c2)c1)c1ccccc1	0	4	-3	0	2	31
Cc1cc(C(=O)COC(=O)c2cc(Cl)ccc2N)c(C)n1Cc1ccco1	5	x	-3	0	10	106*
O=C(C[C@H]1CC[C@H]2[C@@H](COC[C@H](O)CN2C(=O)C2CCCC2)O1)NCc1ccncc1	x	-6	-1	0	x	x
Cn1c(SCC(=O)c2ccccc2)nnc1-c1ccccn1	-4	36	0	0	57*	x
COC(=O)C(Cc1ccc(O)cc1)NC(=O)CCc1ccco1 (stereo unspecified)	2	-1	-1	0	-2	5
CC1CCCCC12NC(=O)N(CC(=O)Nc1sccc1C(N)=O)C2=O (stereo unspecified)	-3	-1	-7	0	-1	3
NC(=O)c1sc(=S)n2c1[nH]c(=O)c1sccc12	-1	0	-1	47*	1	8
O=C(C[C@H]1CC[C@@H]2NC[C@@H](O)COC[C@H]2O1)NCCN1CCCCC1	x	3	x	0	x	x
O=C(Nc1ccc(C(=O)N2CCCCC2)cc1)Nc1cccc(Cl)c1	3	86*	-4	0	17	106*
